About 8,800 targets were measured; listed, in parts, are those with a hit and a random draw of the rest. About 0.5% of all pairs of compound and target were hits.
Assays:
Assay in all cases: log2 fold change, soluble protein after heating vs DMSO (PISA); higher = thermal stabilisation; K562 lysate, 10 uM; active = over 0.2 and 3.5 SD of the protein, either way, in both replicates (recomputed)
ibrutinib = compound: C=CC(=O)N1CCC[C@@H](n2nc(-c3ccc(Oc4ccccc4)cc3)c3c(N)ncnc32)C1 [ibrutinib]
How it was run: (§1)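 The values are log-two fold changes in thermal stability compared with solvent controls and come from duplicates. They were obtained by TMTpro 16plex LC-MS/MS, with channel sums equalised, on the supernatant after 21,000xg for 90 min. That supernatant came from crude K562 extract at 1 mg/mL protein treated with 10 μM compound for 30 min, heated for 3 min across 48°C-58°C, pooled and brought to 0.5% NP-40 at 4°C.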

[1] = compound: CC(=O)c1cnc2ccc(-c3cc(Cl)c(O)c(Cl)c3)nc2c1N[C@H]1CC[C@H](CN(C)C)CC1
How it was run: as §1

ralimetinib = compound: CC(C)(C)Cn1c(N)nc2ccc(-c3[nH]c(C(C)(C)C)nc3-c3ccc(F)cc3)nc21 [ralimetinib]
How it was run: as §1

[2] = compound: CC(C)(O)CC(=O)NCCn1ccc2ncnc(Nc3ccc(Oc4cccc(C(F)(F)F)c4)c(Cl)c3)c21
How it was run: as §1

[3] = compound: CC(C)C1=C2N=C(C=C(N2N=C1)NCC3=CC=CC=C3)NCCCCCCN
How it was run: as §1

[4] = compound: CC1=C(C(CC(=O)N1)C2=CC=C(C=C2)C(F)(F)F)C(=O)NC3=C(C=C4C(=C3)C=NN4)F
How it was run: as §1

[5] = compound: CC1=C(C2=C(C=C1)C(=O)C3=CC=CC=C3N2CCCN)C
How it was run: as §1

[6] = compound: CC1=C(C=C(C=C1)NC(=O)C2=CC(=CC=C2)C(C)(C)C#N)NC3=CC4=C(C=C3)N=CN(C4=O)C
How it was run: as §1

[7] = compound: CC1=C(C=C(C=C1)NC(=O)C2=CC(=CC=C2)N(C)C)NC(=O)C3=CC=C(C=C3)O
How it was run: as §1

[8] = compound: CC1=CC=C(C=C1)SC2=C3C=C(SC3=CN=C2)C(=O)N
How it was run: as §1

Measured: log2 fold change

PIK3CB (UniProt P42338)
inactive: ibrutinib -0.009 | [1] 0.388 | ralimetinib -0.011 | [2] -0.005 | [3] -0.076 | [4] -0.003 | [5] 0.035 | [6] -0.012 | [7] 0.056 | [8] 0.018

PCF11 (UniProt O94913)
inactive: ibrutinib -0.027 | [1] -0.006 | ralimetinib -0.005 | [2] -0.02 | [3] 0.022 | [4] 0.03 | [5] -0.02 | [6] -0.021 | [7] 0.045 | [8] -0.02

PUS1 (UniProt Q9Y606)
Chain of UniProt Q9Y606 (Q9Y606 whole entry, looked up): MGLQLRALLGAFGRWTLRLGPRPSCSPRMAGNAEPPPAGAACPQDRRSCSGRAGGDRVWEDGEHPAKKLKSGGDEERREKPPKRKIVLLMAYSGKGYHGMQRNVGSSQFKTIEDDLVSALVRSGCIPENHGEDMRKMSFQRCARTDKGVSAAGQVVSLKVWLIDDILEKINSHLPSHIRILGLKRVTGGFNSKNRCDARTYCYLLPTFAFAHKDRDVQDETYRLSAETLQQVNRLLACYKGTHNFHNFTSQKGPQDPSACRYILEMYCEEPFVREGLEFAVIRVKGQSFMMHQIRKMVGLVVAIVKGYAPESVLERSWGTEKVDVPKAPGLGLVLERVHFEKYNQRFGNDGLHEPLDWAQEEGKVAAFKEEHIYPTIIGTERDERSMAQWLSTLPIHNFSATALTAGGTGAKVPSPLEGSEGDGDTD
inactive: ibrutinib 0.006 | [1] 0.004 | ralimetinib 0.013 | [2] -0.006 | [3] 0.005 | [4] -0.009 | [5] -0.032 | [6] 0.028 | [7] 0.031 | [8] -0.021

POLD1 (UniProt P28340)
inactive: ibrutinib -0.003 | [1] 0.014 | ralimetinib 0.035 | [2] 0.018 | [3] 0 | [4] 0.005 | [5] -0.012 | [6] 0.005 | [7] 0.02 | [8] -0.032

PFKFB3 isoform 4 (UniProt Q16875)
Chain of UniProt Q16875 (Q16875 whole entry, looked up): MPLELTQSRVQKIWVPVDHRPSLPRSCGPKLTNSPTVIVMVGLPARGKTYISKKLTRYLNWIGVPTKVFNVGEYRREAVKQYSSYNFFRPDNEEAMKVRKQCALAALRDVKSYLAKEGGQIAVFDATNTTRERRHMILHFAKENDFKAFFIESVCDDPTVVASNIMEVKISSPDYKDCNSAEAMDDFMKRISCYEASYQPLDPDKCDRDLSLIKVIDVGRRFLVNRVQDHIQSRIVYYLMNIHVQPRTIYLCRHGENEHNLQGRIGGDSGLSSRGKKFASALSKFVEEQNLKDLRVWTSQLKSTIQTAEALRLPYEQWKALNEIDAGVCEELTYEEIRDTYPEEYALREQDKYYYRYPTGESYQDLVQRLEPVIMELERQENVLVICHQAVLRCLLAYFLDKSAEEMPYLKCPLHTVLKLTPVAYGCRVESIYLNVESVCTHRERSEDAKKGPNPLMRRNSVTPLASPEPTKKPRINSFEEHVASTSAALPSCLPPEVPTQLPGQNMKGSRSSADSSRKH
inactive: ibrutinib -0.015 | [1] 0.11 | ralimetinib 0.044 | [2] -0.003 | [3] 0 | [4] 0.027 | [5] 0.003 | [6] 0.011 | [7] -0.019 | [8] 0.148

PPP2R5C isoform 4 (UniProt Q13362)
inactive: ibrutinib 0.023 | [1] -0.011 | ralimetinib -0.089 | [2] -0.05 | [3] -0.032 | [4] -0.003 | [5] 0.095 | [6] 0.05 | [7] 0.012 | [8] 0.001

POLB (UniProt P06746)
inactive: ibrutinib -0.011 | [1] -0.003 | ralimetinib 0.068 | [2] -0.042 | [3] 0.083 | [4] 0.017 | [5] -0.006 | [6] -0.027 | [7] -0.034 | [8] -0.003

PDXDC1 (UniProt Q6P996)
Chain of UniProt Q6P996 (Q6P996 whole entry, looked up): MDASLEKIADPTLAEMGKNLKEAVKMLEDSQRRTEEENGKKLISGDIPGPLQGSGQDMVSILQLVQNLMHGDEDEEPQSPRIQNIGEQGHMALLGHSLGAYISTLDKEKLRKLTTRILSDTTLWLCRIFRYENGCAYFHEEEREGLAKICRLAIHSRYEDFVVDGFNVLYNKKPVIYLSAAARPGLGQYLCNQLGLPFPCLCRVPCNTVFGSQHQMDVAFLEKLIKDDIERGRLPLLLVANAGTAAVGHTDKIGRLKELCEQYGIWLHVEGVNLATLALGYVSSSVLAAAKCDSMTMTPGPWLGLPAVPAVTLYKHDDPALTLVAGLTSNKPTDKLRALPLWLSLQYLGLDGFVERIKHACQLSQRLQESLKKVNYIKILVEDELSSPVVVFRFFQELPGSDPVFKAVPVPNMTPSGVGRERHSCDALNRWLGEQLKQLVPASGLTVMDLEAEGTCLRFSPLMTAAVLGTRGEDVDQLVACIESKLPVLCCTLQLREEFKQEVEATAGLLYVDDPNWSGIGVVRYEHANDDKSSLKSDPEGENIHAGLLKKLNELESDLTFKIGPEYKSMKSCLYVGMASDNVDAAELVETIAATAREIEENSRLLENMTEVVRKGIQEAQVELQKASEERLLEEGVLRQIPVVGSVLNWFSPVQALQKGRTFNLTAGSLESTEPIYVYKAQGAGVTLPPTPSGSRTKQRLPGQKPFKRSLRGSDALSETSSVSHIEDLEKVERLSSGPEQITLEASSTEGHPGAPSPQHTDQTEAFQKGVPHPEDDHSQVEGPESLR
inactive: ibrutinib -0.006 | [1] 0.051 | ralimetinib 0.071 | [2] -0.017 | [3] 0.001 | [4] 0.014 | [5] -0.024 | [6] -0.019 | [7] 0.024 | [8] 0.022

PTK2B (UniProt Q14289)
inactive: ibrutinib 0.014 | [1] 0.073 | ralimetinib -0.04 | [2] -0.072 | [3] -0.005 | [4] -0.039 | [5] -0.001 | [6] -0.049 | [7] 0.013 | [8] -0.022

PEF1 (UniProt Q9UBV8)
Chain of UniProt Q9UBV8 (Q9UBV8 whole entry, looked up): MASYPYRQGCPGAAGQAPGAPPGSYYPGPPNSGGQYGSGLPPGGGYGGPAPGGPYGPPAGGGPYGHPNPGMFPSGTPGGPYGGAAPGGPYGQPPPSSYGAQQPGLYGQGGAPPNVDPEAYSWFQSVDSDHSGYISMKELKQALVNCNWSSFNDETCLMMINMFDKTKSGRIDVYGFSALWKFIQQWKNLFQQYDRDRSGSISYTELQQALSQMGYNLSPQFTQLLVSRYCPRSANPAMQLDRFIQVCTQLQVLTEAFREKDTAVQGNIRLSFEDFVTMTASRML
inactive: ibrutinib 0.009 | [1] -0.021 | ralimetinib -0.034 | [2] -0.036 | [3] -0.029 | [4] -0.025 | [5] -0.004 | [6] 0.021 | [7] 0.01 | [8] -0.01

POLA1 (UniProt P09884)
Chain of UniProt P09884 (P09884 whole entry, looked up): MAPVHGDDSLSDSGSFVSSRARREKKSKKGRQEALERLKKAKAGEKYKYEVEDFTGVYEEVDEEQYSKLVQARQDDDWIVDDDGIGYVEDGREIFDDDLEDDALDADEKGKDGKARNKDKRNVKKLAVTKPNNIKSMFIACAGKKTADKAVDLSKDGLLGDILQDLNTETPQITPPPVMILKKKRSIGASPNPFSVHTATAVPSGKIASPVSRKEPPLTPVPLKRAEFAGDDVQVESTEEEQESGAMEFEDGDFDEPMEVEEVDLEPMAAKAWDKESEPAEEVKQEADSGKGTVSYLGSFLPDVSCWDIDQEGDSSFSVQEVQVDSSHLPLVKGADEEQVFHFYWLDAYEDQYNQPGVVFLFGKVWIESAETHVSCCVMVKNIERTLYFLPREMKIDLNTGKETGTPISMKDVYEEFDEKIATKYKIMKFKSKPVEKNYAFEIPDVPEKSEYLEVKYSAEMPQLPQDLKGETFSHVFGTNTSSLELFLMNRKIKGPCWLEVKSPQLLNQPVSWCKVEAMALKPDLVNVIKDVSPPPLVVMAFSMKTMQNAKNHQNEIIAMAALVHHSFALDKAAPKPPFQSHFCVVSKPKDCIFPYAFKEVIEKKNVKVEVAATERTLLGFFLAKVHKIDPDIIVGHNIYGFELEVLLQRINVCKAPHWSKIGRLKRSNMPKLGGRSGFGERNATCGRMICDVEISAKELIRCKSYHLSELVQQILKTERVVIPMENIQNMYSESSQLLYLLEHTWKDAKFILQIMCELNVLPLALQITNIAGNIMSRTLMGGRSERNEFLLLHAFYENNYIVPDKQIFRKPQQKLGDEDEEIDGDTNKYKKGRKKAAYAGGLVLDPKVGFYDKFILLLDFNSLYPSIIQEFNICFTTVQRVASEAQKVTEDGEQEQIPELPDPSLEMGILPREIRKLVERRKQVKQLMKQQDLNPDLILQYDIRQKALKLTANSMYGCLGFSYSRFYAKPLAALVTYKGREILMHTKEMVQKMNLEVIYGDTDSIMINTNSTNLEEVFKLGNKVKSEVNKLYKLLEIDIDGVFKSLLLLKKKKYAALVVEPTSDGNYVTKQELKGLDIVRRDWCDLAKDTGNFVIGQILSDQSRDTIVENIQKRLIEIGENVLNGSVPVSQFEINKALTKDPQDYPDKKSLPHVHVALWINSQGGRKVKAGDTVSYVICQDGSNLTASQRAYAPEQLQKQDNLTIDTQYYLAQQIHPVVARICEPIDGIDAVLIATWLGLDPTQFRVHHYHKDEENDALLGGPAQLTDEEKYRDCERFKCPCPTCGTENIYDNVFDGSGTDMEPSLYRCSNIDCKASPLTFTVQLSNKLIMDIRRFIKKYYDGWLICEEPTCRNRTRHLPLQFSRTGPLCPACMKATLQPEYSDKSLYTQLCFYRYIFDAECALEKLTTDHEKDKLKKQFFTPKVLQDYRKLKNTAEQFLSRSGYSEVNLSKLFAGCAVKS
inactive: ibrutinib 0 | [1] -0.013 | ralimetinib -0.032 | [2] 0.003 | [3] 0.001 | [4] 0.007 | [5] -0.001 | [6] 0.02 | [7] 0.022 | [8] -0.016

PDXK (UniProt O00764)
inactive: ibrutinib 0.007 | [1] 0.014 | ralimetinib 0.01 | [2] -0.006 | [3] -0.009 | [4] 0.017 | [5] -0.058 | [6] 0.016 | [7] -0.029 | [8] -0.001

PTPN7 isoform 3 (UniProt P35236)
inactive: ibrutinib 0.018 | [1] 0.027 | ralimetinib 0.066 | [2] -0.021 | [3] -0.044 | [4] -0.023 | [5] -0.053 | [6] -0.07 | [7] 0.005 | [8] 0.032

PPIL3 (UniProt Q9H2H8)
Chain of UniProt Q9H2H8 (Q9H2H8 whole entry, looked up): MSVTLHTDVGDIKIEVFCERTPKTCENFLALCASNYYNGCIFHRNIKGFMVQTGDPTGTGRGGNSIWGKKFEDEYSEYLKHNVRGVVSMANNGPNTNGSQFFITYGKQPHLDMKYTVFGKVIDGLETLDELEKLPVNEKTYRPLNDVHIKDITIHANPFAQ
inactive: ibrutinib 0.044 | [1] 0.029 | ralimetinib -0.023 | [2] -0.028 | [3] 0.022 | [4] 0.001 | [5] 0.003 | [6] 0.011 | [7] 0.009 | [8] 0.005

PIKFYVE (UniProt Q9Y2I7)
inactive: ibrutinib 0.019 | [1] -0.012 | ralimetinib 0.011 | [2] -0.012 | [3] 0 | [4] 0.042 | [5] 0.003 | [6] -0.044 | [7] 0.016 | [8] -0.004

PICALM (UniProt H0YEH1)
inactive: ibrutinib -0.077 | [1] 0.009 | ralimetinib -0.035 | [2] -0.039 | [3] 0.05 | [4] 0.003 | [5] 0.014 | [6] -0.024 | [7] 0.012 | [8] -0.091

PIK3R1 (UniProt P27986)
inactive: ibrutinib -0.018 | [1] 0.302 | ralimetinib -0.003 | [2] -0.06 | [3] -0.008 | [4] -0.006 | [5] 0.027 | [6] -0.013 | [7] -0.006 | [8] 0.019

PRKDC (UniProt P78527)
inactive: ibrutinib 0.096 | [1] 0.318 | ralimetinib 0.033 | [2] 0.01 | [3] -0.014 | [4] -0.021 | [5] 0.031 | [6] -0.057 | [7] 0.038 | [8] -0.01

PWP2 (UniProt Q15269)
inactive: ibrutinib 0.003 | [1] -0.021 | ralimetinib 0.048 | [2] 0.027 | [3] 0.009 | [4] 0.037 | [5] -0.014 | [6] -0.035 | [7] 0.018 | [8] 0.015

PUS3 (UniProt Q9BZE2)
Chain of UniProt Q9BZE2 (Q9BZE2 whole entry, looked up): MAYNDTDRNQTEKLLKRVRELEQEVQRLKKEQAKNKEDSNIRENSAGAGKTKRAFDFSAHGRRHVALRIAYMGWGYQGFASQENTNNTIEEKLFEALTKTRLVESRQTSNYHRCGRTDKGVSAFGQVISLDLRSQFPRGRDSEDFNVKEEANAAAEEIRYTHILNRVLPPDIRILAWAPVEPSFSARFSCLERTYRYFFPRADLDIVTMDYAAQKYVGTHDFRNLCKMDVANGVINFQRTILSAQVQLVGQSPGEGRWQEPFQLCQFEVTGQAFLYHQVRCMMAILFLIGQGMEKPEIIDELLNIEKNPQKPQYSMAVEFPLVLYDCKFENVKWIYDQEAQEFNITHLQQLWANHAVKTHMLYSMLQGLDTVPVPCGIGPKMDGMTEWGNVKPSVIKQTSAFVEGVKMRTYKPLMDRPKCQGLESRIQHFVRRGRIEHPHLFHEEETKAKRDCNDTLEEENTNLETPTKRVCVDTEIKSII
inactive: ibrutinib -0.034 | [1] -0.025 | ralimetinib 0.05 | [2] 0.094 | [3] -0.046 | [4] 0.045 | [5] 0.136 | [6] -0.12 | [7] -0.006 | [8] 0

PLA2G4B isoform 6 (UniProt P0C869)
inactive: ibrutinib -0.029 | [1] -0.046 | ralimetinib -0.17 | [2] -0.15 | [3] 0 | [4] -0.047 | [5] -0.149 | [6] 0.34 | [7] -0.005 | [8] -0.052

PRMT8 (UniProt Q9NR22)
Chain of UniProt Q9NR22 (Q9NR22 whole entry, looked up): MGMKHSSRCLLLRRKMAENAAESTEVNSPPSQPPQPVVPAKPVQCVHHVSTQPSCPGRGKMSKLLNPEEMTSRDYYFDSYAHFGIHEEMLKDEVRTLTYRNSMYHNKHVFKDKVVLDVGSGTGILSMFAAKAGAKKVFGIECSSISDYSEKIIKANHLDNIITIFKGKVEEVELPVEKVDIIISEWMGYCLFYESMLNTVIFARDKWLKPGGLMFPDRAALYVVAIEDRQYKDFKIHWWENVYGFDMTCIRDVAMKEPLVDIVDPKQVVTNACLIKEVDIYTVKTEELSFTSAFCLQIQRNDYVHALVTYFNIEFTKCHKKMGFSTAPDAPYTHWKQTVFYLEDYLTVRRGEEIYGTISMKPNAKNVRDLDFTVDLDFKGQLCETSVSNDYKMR
inactive: ibrutinib -0.073 | [1] -0.012 | ralimetinib 0.036 | [2] -0.018 | [3] 0.003 | [4] -0.028 | [5] 0.009 | [6] 0.032 | [7] 0.002 | [8] 0.007

PTGES2 (UniProt Q9H7Z7)
inactive: ibrutinib -0.035 | [1] -0.092 | ralimetinib -0.004 | [2] 0.167 | [3] 0.132 | [4] -0.029 | [5] -0.002 | [6] 0.001 | [7] -0.082 | [8] 0.036

PIP4P2 (UniProt Q8N4L2)
Chain of UniProt Q8N4L2 (Q8N4L2 whole entry, looked up): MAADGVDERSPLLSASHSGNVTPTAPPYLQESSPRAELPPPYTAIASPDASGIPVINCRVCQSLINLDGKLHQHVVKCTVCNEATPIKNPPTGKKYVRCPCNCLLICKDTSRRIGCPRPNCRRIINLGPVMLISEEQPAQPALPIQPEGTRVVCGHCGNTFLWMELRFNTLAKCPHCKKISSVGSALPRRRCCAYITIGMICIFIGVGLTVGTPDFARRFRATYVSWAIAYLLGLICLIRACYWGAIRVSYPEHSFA
inactive: ibrutinib 0.034 | [1] 0.138 | ralimetinib -0.025 | [2] -0.023 | [3] -0.08 | [4] -0.015 | [5] -0.061 | [6] 0.013 | [7] 0.008 | [8] -0.096

PWP1 (UniProt Q13610)
inactive: ibrutinib 0.022 | [1] -0.017 | ralimetinib 0.012 | [2] -0.011 | [3] -0.02 | [4] -0.053 | [5] -0.025 | [6] -0.009 | [7] 0.032 | [8] -0.001

PDAP1 (UniProt Q13442)
Chain of UniProt Q13442 (Q13442 whole entry, looked up): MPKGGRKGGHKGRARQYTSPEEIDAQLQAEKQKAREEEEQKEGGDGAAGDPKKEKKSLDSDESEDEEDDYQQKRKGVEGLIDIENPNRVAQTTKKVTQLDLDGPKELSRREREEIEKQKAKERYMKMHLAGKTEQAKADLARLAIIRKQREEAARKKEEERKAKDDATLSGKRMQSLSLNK
inactive: ibrutinib -0.042 | [1] -0.012 | ralimetinib -0.002 | [2] -0.065 | [3] 0.011 | [4] -0.046 | [5] 0.043 | [6] -0.015 | [7] -0.02 | [8] -0.008

POLR2F (UniProt P61218)
inactive: ibrutinib 0.02 | [1] 0.051 | ralimetinib -0.238 | [2] -0.059 | [3] -0.11 | [4] -0.039 | [5] 0.096 | [6] 0.009 | [7] -0.157 | [8] 0.009

— the supplement of paper PMC10849652
